Data from PubChem BioAssay AID651820 (National Center for Advancing Translational Sciences (NCATS), 2012).
Hit rate of the full screen: of about 340,000 compounds, about 12,000 (3.5%) were called active. Inconclusive results (about 18%) are left out. Calls come from the whole dose curve; as a rule, active = well fitted inhibition curve with a large enough effect; inconclusive = small, poorly fitted or top-dose-only effect, or another doubt; inactive = no such curve, though single readings can be large or run the other way. The sample as a whole holds a higher share of actives than the screen did.

experiment: qHTS Assay for Inhibitors of Hepatitis C Virus (HCV); conditions: Huh7.5.1 HCVcc-Cre infection, luciferase reporter, 44 h; series mostly up to 41.8 µM; activity change, negative = inhibition: at the top concentration
Summary of the method: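 Compounds are dispensed onto cells plated 4 h earlier at 1,000 per well, with HCVcc-Cre virus (about 0.5 moi) added next. Following 44 h of culture, luminescent signal is measured for 15 sec after 15 min with substrate at room temperature.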
% is set by controls: 0 for no effect and ±100 for the full control effect; potency is the fitted concentration of half-maximal effect.

Row | SMILES | activity change, negative = inhibition | Potency
1 | C=CCC(NC(=O)Cc1ccccc1)C(=O)NCCC (configuration not stated) | 18.1% (inactive) | 
2 | Cc1cccc(-c2oc3ccc(-c4ccc5c(c4)OCO5)cc3c2C#Cc2cncn2C)c1 | 4.36% (inactive) | 
3 | O=C(Nc1cccc(-c2cccc(Cl)c2)c1)C1CCN(C2CCC2)CC1 |  | 12.6 µM (active)
4 | CC(=O)Oc1ccc(OC(C)=O)c2c1C1C=CC2CC1 | -24.3% (inactive) | 
5 | COc1ccc(CNc2ncnc3ccccc23)cc1 |  | 3.16 µM (active)
6 | Cc1[nH]c2ccccc2c1/C=N\NC(=O)Cn1nnc(-c2ccccc2)n1 | 9.36% (inactive) | 
7 | COc1ccccc1N1CCN(CC(=O)Nc2ccnn2C2CCCC2)CC1 | -3.97% (inactive) | 
8 | CCOc1ccc(C(=O)CCC(=O)NC2=NCCS2)cc1 | 5.16% (inactive) | 
9 | CCCCCCOC(=O)NCC(O)c1ccccc1 (configuration not stated) | 6.95% (inactive) | 
10 | O=C(O)CN1CCN(C(c2ccccc2)c2ccccc2)CC1 | -3.12% (inactive) | 
11 | NC(N)=N/N=C/c1ccc(OCc2ccc(Cl)cc2Cl)cc1 |  | 11.2 µM (active)
12 | O=C(COC(=O)c1ccc(Br)o1)NC12CC3CC(CC(C3)C1)C2 | 7% (inactive) | 
13 | COc1ccc(C(=O)C(C)OC(=O)c2cccc(S(=O)(=O)Nc3c(C)n(C)n(-c4ccccc4)c3=O)c2)cc1 (configuration not stated) | 16.1% (inactive) | 
14 | Cc1ccc(NC(=O)Cn2c(C)csc2=O)cc1 | 11% (inactive) | 
15 | C[C@H](NC(=O)c1[nH]cnc1C(=O)Nc1nccs1)c1ccccc1 | 7.12% (inactive) | 
16 | COc1ccccc1C(=O)NCCC(=O)NCC(c1ccco1)N1CCCCC1 (configuration not stated) | 32.7% (inactive) | 
17 | COc1cc(O)c2c(=O)c3c(O)c(O)ccc3oc2c1OC | -35.3% (inactive) | 
18 | CCOc1ccc(Br)cc1S(=O)(=O)N1CCC(C(=O)O)CC1 | 7.38% (inactive) | 
19 | CC1CC2=C(CC1/C=N/NC(N)=S)C(C)(C)CCC2 (configuration not stated) |  | 6.31 µM (active)
20 | COc1ccc(N2CCN(C(=O)CCNC(=O)c3ccc(Br)cc3)CC2)cc1 | -26.5% (inactive) | 
21 | CN(C)C1=NC[C@H](Cc2ccccc2)N1CCc1ccc(F)cc1 | 9.99% (inactive) | 

Row | SMILES | activity change, negative = inhibition | Potency
22 | COc1ccc(CCN(C)C(=O)C2CCCN(Cc3ccc(OC)c(OC)c3)C2)cc1OC (configuration not stated) | 2.61% (inactive) | 
23 | COc1cccc(CC(=O)Nc2ccc(-c3csc(C)n3)cc2)c1 | -22.6% (inactive) | 
24 | Cc1ccc(OCCOCCOc2ccc(Br)cc2/C=N\NC(=O)c2ccncc2)cc1 | 4.5% (inactive) | 
25 | O=C(NCCC1=CCCCC1)c1ccc(-n2cncn2)cc1 | 1.61% (inactive) | 
26 | COc1ccc(-c2n[nH]c(C)c2-c2ccc(OC)c(OC)c2)c(O)c1 |  | 11.2 µM (active)
27 | Cc1cnc(NC(=O)CSc2c(Cl)cccc2Cl)s1 | 6.41% (inactive) | 
28 | COc1ccc(NC(=O)C2=CC(c3ccc(OC)c(OC)c3)=NS(=O)(=O)N2C)cc1 |  | 8.91 µM (active)
29 | Cc1ccc(COC(=O)CN2C(=O)NC3(CCCC3)C2=O)cc1 | 2.91% (inactive) | 
30 | CC(=O)C[C@H](O)CC(=O)[C@@H]1OC(=O)[C@@H](C)C/C=C\Cc2ccccc21 | -6.09% (inactive) | 
31 | O=C(c1cc(-c2ccc(F)cc2)on1)N1CCN(c2ccc(F)cc2)CC1 | -27% (inactive) | 
32 | COC(=O)[C@]1(C)CCC[C@@]2(C)C3CC[C@]4(OC(C)=O)C[C@@]3(CCC21)CC4=NO (some centres not stated) | 0.298% (inactive) | 
33 | O=C1CCC/C=C/C[C@@H](CC(=O)N(CCO)Cc2ccccc2)C(=O)NC[C@H](c2ccccc2)O1 | 15% (inactive) | 
34 | COc1ccc(C(CNC(=O)c2ccc(S(=O)(=O)Nc3ccccc3C)cc2)N2CCOCC2)cc1 (configuration not stated) | -0.659% (inactive) | 
35 | Cc1oc2c(F)c(F)c(F)c(F)c2c1S(=O)(=O)Nc1cccc(C(F)(F)F)c1 |  | 4.47 µM (active)
36 | CC1CCc2c(sc3nc4n(c(=O)c23)CCS4)C1 (configuration not stated) | -20.1% (inactive) | 
37 | CCOC(=O)CSc1nc2ccc(C)cc2[nH]1 | -5.08% (inactive) | 
38 | CC(C)(C)C(=O)OCc1nc(-c2ccc(O)c(O)c2)cs1 | -67.3% (inactive) | 
39 | COc1cc(NC(=O)C2=CC(c3ccco3)=NS(=O)(=O)N2C)cc(OC)c1OC | 4.73% (inactive) | 
40 | CCN(C(=O)CSc1nnnn1-c1ccccc1OC)C1CCS(=O)(=O)C1 (configuration not stated) | 7.75% (inactive) | 
41 | COc1ccc(CNS(=O)(=O)c2ccc(NC(=O)N3CCCCC3)cc2)cc1 |  | 8.91 µM (active)
42 | O=C(c1ccccc1[N+](=O)[O-])N1CCC2(CC1)OCCO2 | 17.8% (inactive) | 

Row | SMILES | activity change, negative = inhibition | Potency
43 | CCOC(=O)C(C)n1cnc2sc(C)c(C)c2c1=O (configuration not stated) | 1.73% (inactive) | 
44 | CC(C)(C)OC(=O)C[C@@H]1C/C=C\C[C@@H](CC(=O)N[C@H](CO)Cc2ccccc2)C(=O)NCCOC1=O | -14.5% (inactive) | 
45 | O=C(Nc1ccncc1)c1cc2ccccc2o1 | -23.4% (inactive) | 
46 | COc1ccc(CNc2nccs2)cc1 | 13.7% (inactive) | 
47 | COc1cccc(CN(C)CC(=O)Nc2ccccc2C(=O)Nc2ccccc2)c1 | -12.5% (inactive) | 
48 | CCN1CCN(c2nc(Nc3cc(OC)ccc3OC)nc(Nc3cc(OC)ccc3OC)n2)CC1 | -80% (inactive) | 
49 | O=C(Nc1ccon1)c1sc2ccccc2c1Cl | -6.93% (inactive) | 
50 | CCC1CCCCN1CCCNC(=O)c1cc2c(Cl)nc3ccccc3c2s1 (configuration not stated) |  | 8.91 µM (active)
51 | CN1CCOC1c1ccc(C2OCCN2C)cc1 (configuration not stated) | 17.6% (inactive) | 
52 | CC(OC(=O)c1ccc([N+](=O)[O-])cc1)C(=O)NCC1CCCCC1 (configuration not stated) | -7.4% (inactive) | 
53 | Cc1ccccc1C(=O)NC(=S)Nc1ccc(N2CCN(C(=O)c3ccccc3)CC2)cc1 |  | 11.2 µM (active)
54 | O=C(Cn1cnc2c(OCc3ccccc3)ncnc21)NCCCn1ccnc1 | 5.21% (inactive) | 
55 | Brc1cnc2ccccc2c1N1CCCCC1 | -5.44% (inactive) | 
56 | O=C1[C@@H](c2ccccc2)[C@@H](c2ccccc2)N1c1cccnc1 |  | 5.01 µM (active)
57 | COc1ccc([C@@H]2[C@@H]3C(=O)N(C(C)(C)C)C(=O)[C@@H]3[C@]3(Cc4ccccc4)C(=O)N(c4cccc(Br)c4)C(=O)N23)cc1 | -3.64% (inactive) | 
58 | Cc1ccc(C(=O)NCCN2CCOCC2)cc1C | 19.4% (inactive) | 
59 | Cc1sc2c(c1C)c(=O)n(-c1ccccc1)c(=O)n2CC(=O)NCC1CCCO1 (configuration not stated) | -3.51% (inactive) | 
60 | CC1(C)O[C@@H]2[C@H](O1)[C@@H](COS(=O)(=O)O)O[C@H]2n1cnc2c(=O)[nH]cnc21 | -18% (inactive) | 
61 | CCc1cccc(CC)c1NC(=S)Nc1ccc2cn[nH]c2c1 | -0.0519% (inactive) | 
62 | COc1cc(C(=O)Nn2c(CC(C)C)nc3ccccc3c2=O)cc(OC)c1OC | -5.06% (inactive) | 
